Results as given in PubChem BioAssay (NCI).
The panel holds about 83,000 compounds, 20% with a hit somewhere; the sample as a whole holds those more often.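 96-well plates, one dose, 48 hours. Percent growth reported; active if below 10.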 A number with no mark means an inactive call. Activity calls are given as the source filed them.

tested on: SN12C renal; assay: NCI-60 one-dose screen, 48 h (100 = growth as untreated, 0 = no growth, -100 = all killed); conditions: 10 µM
Procedure: Growth inhibition of the SN12C human tumor cell line is measured as a screen for anti-cancer activity. Cells are grown in 96 well plates and exposed to the test compound for 48 hours. Compounds are tested at a single concentration, which is 10^-5 M for most compounds. The reported endpoint is percent growth (GI% or GIPRCNT), where numbers from 0 - 100% represent growth inhibition, and numbers from -100% - 0 represent cell death. For example, a value of 40 represents 60% growth inhibition. A value of 0 means no net growth occurred over the course of the experiment. A value of -40 indicates 40% of cells at the beginning of the experiment died by the end of the experiment. A value of -100 means all cells are dead at the end of the experiment.
NCI-60 Human Tumor Cell Lines Screen was performed using the standard one-dose NCI protocol, which is described in more detail at https://dtp.cancer.gov/discovery_development/nci-60/default.htm.
Compounds with GIPRCNT values below 10 were considered active. Activity score was based on GIPRCNT using the following formula: […]
Score is 0 for GIPRCNT values of 100 or above, 50 for GIPRCNT values of 0, and 100 for GIPRCNT values of -100.

Compound | growth
S=c1cnc2ccccc2[nH]1 | 104%
CC(C)(C)OC(=O)N1CCc2c(sc3ncnc(N/N=C/c4ccccc4Br)c23)C1 | 78.7%
COc1cc(-c2nn(-c3cccc(NC(=O)CN4CCOCC4)c3)cc2-c2cccnc2)ccc1Cl | 85.4%
O=S(=O)(Oc1ccc(-c2ccc3sccc3c2)cc1)c1ccccc1 | 97.7%
CC1(C)N=C(N)N=C(N)N1c1cccc(C#N)c1 | 94.3%
CCCc1nc(C(C)(C)O)c(C(=O)O)n1Cc1ccc(-c2ccccc2-c2nn[nH]n2)cc1 | 96.4%
COc1cccc(-c2nc3sccn3c2-c2cccc(S(C)(=O)=O)c2)c1 | 99.1%
COc1ccc(-c2cc(-c3ccc(OC)c(OC)c3)nc(SCCCC(=O)NO)n2)cc1 | 5.59% (active)
Cc1ccc(C(C)C)c(O)c1NC(=O)OC(C)C | 91.9%
CN(C)CCCOc1ccc(OCCCN(C)C)c2c1C(=O)c1ccccc1C2=O | 6.55% (active)
CC(C)(C)c1nn(-c2ccccc2)c2c1CC1(CN2Cc2ccc(Cl)cc2)C(=O)c2ccccc2C1=O | 86.1%
Oc1ccc(-c2[nH]c3ccccc3c2-c2nc3ccccc3o2)cc1 | 84.2%
COC(=O)C1OC1c1cc([N+](=O)[O-])ccc1OC (stereo not given) | 107%
CCOS(=O)(=O)c1c(C(C)C)cc(C(C)C)cc1C(C)C | 98.3%
CC(C)CCN(CCC(C)C)CC(=O)Nc1ccc(S(=O)(=O)c2ccc(NC(=O)CN(CCC(C)C)CCC(C)C)cc2)cc1 | 74.6%
Cc1cn(-c2cc(F)cc(NC(=O)c3ccc(C)c(Nc4nccc(-c5cccnc5)n4)c3)c2)cn1 | 20.9%
Cc1cc(CSc2ccccc2C(=O)N2CC=C(c3ccccc3)CC2)on1 | 105%
O=C(CSc1nnc(-c2cccnc2SCc2ccccc2)o1)Nc1nc(Cl)cc(Cl)n1 | 103%
COc1ccc(-c2cc(-c3ccc(Cl)cc3)nc(SCCCCCCC(=O)NO)n2)cc1OC | 70.6%
Cc1c(Cl)cccc1NC(=O)CCCl | 95.8%

Compound | growth
COc1cc(OC)c2c(=O)c(O)c(-c3ccccc3)oc2c1 | 73.3%
COc1ccc(-c2cc(-c3ccccc3)nc(SCCCCCCC(=O)NO)n2)cc1 | 79.6%
C=CCN(CC=C)C(=O)[C@H](CC)[C@@H]1CC[C@@H](C)[C@@H]([C@H](C)[C@@H](O)[C@@H](C)C(=O)[C@H](CC)C2O[C@]3(C=C[C@@H](O)[C@]4(CC[C@@](C)([C@H]5CC[C@](O)(CC)[C@H](C)O5)O4)O3)[C@H](C)C[C@@H]2C)O1 (stereo not given in full) | 6.36% (active)
N#Cc1c(N)nc(-c2cc(F)cc(C(F)(F)F)c2)nc1-c1ccccc1F | 24.9%
CCN(CC)CCOc1ccc2c(c1O)C(=O)c1ccccc1C2=O | 76.2%
COc1ccc(-c2cc(-c3cc(OC)ccc3OC)nc(N)c2C#N)cc1 | 59%
CNC(=O)c1cc(Oc2ccc3c(c2)sc2nc(-c4ccc(N)cc4)cn23)ccn1 | 29.4%
CC(C)(C)OC(=O)CN1CCc2c(sc3ncnc(N/N=C/c4ccccc4Br)c23)C1 | 73.3%
C=CCn1c(SCC(=O)Nc2ccc(C(=O)/C=C/c3ccc(OC)cc3)cc2)nnc1-c1ccc(OC)c(OC)c1 | 73.1%
COc1cccc2ccc(CC(O)(c3ccccc3)c3ccccc3)nc12 | 93.8%
Cc1c2cnccc2c(C)c2c1c1cc(O)ccc1n2C(C)C | -6.79% (active)
COc1ccc(-c2cc(-c3ccccc3)nc(SCCCC(=O)NO)n2)cc1 | -8.2% (active)
Cc1ccc(-n2c(C)nn3c(=O)c4c5c(sc4nc23)CN(C)CC5)cc1 | 97.6%
Cc1c[nH]c(=O)n(Cc2nnc(CCC(=O)c3nc4ccccc4[nH]3)o2)c1=O | 30.2%
CC(=O)OC1CC2C(C)(C)CCC[C@]2(C)C2=C1C(O)=C(C(C)C)C(=O)C2=O (stereo not given in full) | 3.28% (active)
COc1ccc([C@H]2[C@H](C(=O)Nc3cccnc3)c3ccccc3C(=O)N2c2ccccc2)cc1 | 99.4%
COc1cc(C2C(C#N)=C(N)Oc3cc(O)ccc32)cc(OC)c1OC (stereo not given) | 35.9%
COc1ccc(/C=C2/SC(=S)NC2=O)c(OC)c1OC | 78.7%
O=C(O)c1cn(C2CC2)c2cc(N3CCN(C(=O)c4cc(-c5ccc(Cl)cc5)nc5ccccc45)CC3)c(F)cc2c1=O | 90.9%
Cc1ccc(NCCNCC(C)(C)O)c2c(=O)c3ccc(Cl)cc3sc12 | 34%
